# PubChem BioAssay (EPA / NIEHS)
# Activity calls are given as the source filed them. How the source made its calls: active means hit-call score of the fitted dose curve at least 0.9, where 1 is the maximum; inactive means score below 0.9.
# Tested on: not listed separately
# Assay: ATG_Oct_MLP_CIS: Attagene CIS-FACTORIAL HepG2 Assay for human Octamer-Binding Transcription Factor (Oct) (AID 2282993)
# Conditions: HepG2 Attagene cis-factorial Oct reporter, mRNA; actives raise or lower the signal
# Procedure, shortened: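 Read-out: reporter mRNA via RT-PCR plus capillary electrophoresis of 6-FAM-labelled fragments. Transiently transfected HepG2, 24 h exposure, endogenous TF activity on cis elements. Gain or loss of signal fitted relative to DMSO.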
Structure (SMILES),outcome,AC50
NC(=O)C1CO1 (stereo unspecified),inactive,
CCCCC(CC)COCC1CO1 (stereo unspecified),inactive,
c1cc(C(c2ccc(OCC3CO3)cc2)C(c2ccc(OCC3CO3)cc2)c2ccc(OCC3CO3)cc2)ccc1OCC1CO1 (stereo unspecified),,25.6 µM (active)
CC(=O)C=CC1C(C)=CCC(C)C1(C)C (stereo unspecified),inactive,
c1ccc2c(c1)ccc1ncccc12,inactive,
CC1=Nc2ccc3ccccc3c2C1(C)C,inactive,
O=S(=O)(O)c1cc(S(=O)(=O)O)c2ccc3c(S(=O)(=O)O)cc(S(=O)(=O)O)c4ccc1c2c43,inactive,
C=C(C)[C@@H]1CCC2=CCC[C@@H](C)[C@]2(C)C1,inactive,
COC(=O)c1cc(Cl)ccc1[N+](=O)[O-],inactive,
CC(C)C(=O)C(C)C,,29.2 µM (active)
CC(=O)OCC(C)OC(C)=O (stereo unspecified),inactive,
CNC(=S)N(C)C,inactive,
CCCCC(CC)COC(=O)c1ccccc1 (stereo unspecified),inactive,
CCCCCCCCC(=O)OCC,inactive,
CCCCCCCCCCCSCC(=O)O,,79.2 µM (active)
C=C(C)C(=O)OCCOc1ccccc1,inactive,
c1cc(N(CC2CO2)CC2CO2)ccc1OCC1CO1 (stereo unspecified),,20.3 µM (active)
Cc1ccc(C(C)c2ccc(C)c(C)c2)cc1C,,147 µM (active)

Structure (SMILES),outcome,AC50
CC(=O)Nc1nnc(S(N)(=O)=O)s1,inactive,
OC1CCCCCCCCCCC1,inactive,
CCC(CC)C(=O)O,inactive,
CO[Si](CCC1CCC2OC2C1)(OC)OC (stereo unspecified),inactive,
CC1=NC(C)OC1C (stereo unspecified),inactive,
N=c1ccn2c(n1)O[C@H]1[C@H](O)[C@@H](CO)O[C@H]12,inactive,
CCCCCCCCCCCCCCCC[N+](C)(C)CC,inactive,
CCc1nccnc1C,inactive,
OCCCS,inactive,
FC(F)(F)C(=NOCC1OCCO1)c1ccc(Cl)cc1,inactive,
NC(CO)(CO)CO,inactive,
Cc1cc(C)c(C(=O)O)c(C)c1,inactive,
O=C1CCCCCCCCCCC(=O)OCCO1,inactive,
CCOC(=O)c1ccc(N(C)C)cc1,inactive,
O=Nc1ccc(O)cc1,inactive,
COCc1c(C(C)C)nc(C(C)C)c(/C=C/[C@@H](O)C[C@@H](O)CC(=O)O)c1-c1ccc(F)cc1,inactive,
SCCc1cnccn1,inactive,

# Target: Cellular tumor antigen p53 (Homo sapiens) (UniProt P04637)
# Assay: ATG_p53_CIS: Attagene CIS-FACTORIAL HepG2 Assay for human p53 Transcription Factor (AID 2282994)
# Conditions: HepG2 p53 cis-element reporter, Attagene mRNA; actives raise or lower the signal
# Procedure, shortened: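 HepG2 cells transiently transfected with multiplexed cis-regulated reporter transcription units read endogenous TF activity. After 24 h compound exposure, reporter mRNA was quantified by RT-PCR, fluorescent labelling, HpaI digestion and capillary electrophoresis; bidirectional fits versus DMSO baseline.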
# Sequence of Cellular tumor antigen p53 (Homo sapiens) (P04637 whole entry, looked up): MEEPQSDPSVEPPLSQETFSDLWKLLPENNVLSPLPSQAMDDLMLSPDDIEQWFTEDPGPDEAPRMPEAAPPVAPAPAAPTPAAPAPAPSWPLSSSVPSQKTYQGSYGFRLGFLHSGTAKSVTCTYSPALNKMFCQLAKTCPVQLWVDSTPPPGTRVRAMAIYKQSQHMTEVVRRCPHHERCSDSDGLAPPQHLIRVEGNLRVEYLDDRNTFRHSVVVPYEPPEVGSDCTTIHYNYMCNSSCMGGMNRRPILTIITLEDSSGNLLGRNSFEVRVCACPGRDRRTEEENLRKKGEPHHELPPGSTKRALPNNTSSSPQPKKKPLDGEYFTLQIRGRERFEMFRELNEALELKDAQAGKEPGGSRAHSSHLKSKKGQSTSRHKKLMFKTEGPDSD
Structure (SMILES),outcome,AC50
O=[N+]([O-])c1ccc(CO)cc1,inactive,
NC(=O)C1CO1 (stereo unspecified),inactive,
CC(=O)C=CC1C(C)=CCC(C)C1(C)C (stereo unspecified),inactive,
O=C1CCCC1,inactive,
O=S(=O)(O)c1cc(S(=O)(=O)O)c2ccc3c(S(=O)(=O)O)cc(S(=O)(=O)O)c4ccc1c2c43,inactive,
C=C(C)[C@@H]1CCC2=CCC[C@@H](C)[C@]2(C)C1,inactive,
CC(C)C(=O)C(C)C,inactive,
CC(=O)OCC(C)OC(C)=O (stereo unspecified),inactive,
CNC(=S)N(C)C,inactive,
CCCCCCCCCCCSCC(=O)O,inactive,
CC(=O)Nc1nnc(S(N)(=O)=O)s1,inactive,
OC1CCCCCCCCCCC1,inactive,
CCC(CC)C(=O)O,inactive,
CC(C)=CCCC(C)C=O (stereo unspecified),inactive,
CO[Si](CCC1CCC2OC2C1)(OC)OC (stereo unspecified),inactive,
CC1=NC(C)OC1C (stereo unspecified),,167 µM (active)
N=c1ccn2c(n1)O[C@H]1[C@H](O)[C@@H](CO)O[C@H]12,inactive,
CCCCCCCCCCCCCCCC[N+](C)(C)CC,,11.8 µM (active)
CCc1nccnc1C,inactive,
OCCCS,inactive,
FC(F)(F)C(=NOCC1OCCO1)c1ccc(Cl)cc1,inactive,
NC(CO)(CO)CO,inactive,
Cc1cc(C)c(C(=O)O)c(C)c1,inactive,
O=C1CCCCCCCCCCC(=O)OCCO1,inactive,
C=C1C2CCC(C2)C1(C)C (stereo unspecified),inactive,
C(=CC=Nc1ccccc1)C=CNc1ccccc1,inactive,
COCc1c(C(C)C)nc(C(C)C)c(/C=C/[C@@H](O)C[C@@H](O)CC(=O)O)c1-c1ccc(F)cc1,inactive,
SCCc1cnccn1,,46.4 µM (active)

# Read-out: not listed separately
# Assay: BSK_3C_TissueFactor: BioMAP Diversity Plus: 3C Assay for Tissue Factor Biomarker Activity (AID 2282997)
# Conditions: BioMAP 3C HUVEC, tissue factor biomarker readout; actives raise or lower the signal
# Procedure, shortened: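 Values derive from bidirectional curve fitting against DMSO of Tissue Factor ELISA signals, taken 24 h after dosing primary human umbilical vein endothelial cells.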
Structure (SMILES),outcome,AC50
CCCCC(CC)COCC1CO1 (stereo unspecified),inactive,
c1ccc2c(c1)ccc1ncccc12,,8 µM (active)
CC(C)C(=O)C(C)C,inactive,
CCCCCCCCCCCCCCCC[N+](C)(C)CC,,12.1 µM (active)
O=Nc1ccc(O)cc1,inactive,
COCc1c(C(C)C)nc(C(C)C)c(/C=C/[C@@H](O)C[C@@H](O)CC(=O)O)c1-c1ccc(F)cc1,,5.66 µM (active)

# Read-out: not listed separately
# Assay: BSK_3C_uPAR: BioMAP Diversity Plus: 3C Assay for Urokinase-type plasminogen activator receptor (uPAR) Biomarker Activity (AID 2282998)
# Conditions: BioMAP 3C HUVEC, uPAR biomarker ELISA; actives raise or lower the signal
# Procedure, shortened: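 HUVEC primary cells; 24 h post-dose; uPAR by ELISA; gain or loss of signal fitted bidirectionally vs DMSO baseline.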
Structure (SMILES),outcome,AC50
CCCCC(CC)COCC1CO1 (stereo unspecified),inactive,
c1ccc2c(c1)ccc1ncccc12,,13.4 µM (active)
CC(C)C(=O)C(C)C,inactive,
CCCCCCCCCCCCCCCC[N+](C)(C)CC,,0.65 µM (active)
O=Nc1ccc(O)cc1,inactive,
COCc1c(C(C)C)nc(C(C)C)c(/C=C/[C@@H](O)C[C@@H](O)CC(=O)O)c1-c1ccc(F)cc1,,0.0342 µM (active)

# Read-out: not listed separately
# Assay: BSK_3C_VCAM1: BioMAP Diversity Plus: 3C Assay for Vascular cell adhesion molecule 1 (VCAM1) Biomarker Activity (AID 2282999)
# Conditions: BioMAP 3C HUVEC, VCAM1 ELISA, cytokine-stimulated; actives raise or lower the signal
# Procedure, shortened: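 Human umbilical vein endothelial cells (3C system), biomarker read by ELISA 24 h after dosing; bidirectional fit against DMSO baseline. Cytotoxicity tracked by SRB total-protein staining in parallel cultures at biomarker time.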
Structure (SMILES),outcome,AC50
CCCCC(CC)COCC1CO1 (stereo unspecified),inactive,
c1ccc2c(c1)ccc1ncccc12,inactive,
CC(C)C(=O)C(C)C,inactive,
CCCCCCCCCCCCCCCC[N+](C)(C)CC,,3.17 µM (active)
O=Nc1ccc(O)cc1,inactive,
COCc1c(C(C)C)nc(C(C)C)c(/C=C/[C@@H](O)C[C@@H](O)CC(=O)O)c1-c1ccc(F)cc1,inactive,
